# Data taken from PubChem BioAssay AID651687 (Broad Institute, 2012).
# The whole screen tested about 350,000 compounds, of which about 600 (0.17%) were called active. For the sample, actives were picked, then their nearest neighbours and some compounds at random. A number with no mark means an inactive call.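 Rule for the calls: active = every replicate shows inhibition of at least 40%; inconclusive = mean inhibition at least 40% but some replicate below; inactive = the rest.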
# Test: compounds lowering acetylated PGC1a in cells – cell-based, U2OS, AlphaScreen, inhibitor mode, primary screen (AID 651687);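 note: 0% = neutral control wells and 100% = positive control wells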
# Details: U2OS PGC1a acetylation, AlphaScreen anti-acetyl-lysine; at 15.6 µM; stronger effect = higher value; with virally co-expressed GCN5 acetyltransferase
row,SMILES,inhibition
1,O=C(CC(F)(F)F)N1C[C@H]2[C@@H](c3ccccc31)[C@H](CO)N2C(=O)Cc1cccnc1,0.596%
2,COc1ccc(-c2ccc(CCC(=O)O)n2-c2ccc(O)cc2)cc1,1.05%
3,COc1ccc(S(=O)(=O)N(C)C[C@H]2OCCCC[C@@H](C)Oc3ccc(NS(=O)(=O)c4ccc(C)cc4)cc3C(=O)N([C@@H](C)CO)C[C@@H]2C)cc1,0.06%
4,C[C@@H]1CCCCO[C@@H](CN(C)C(=O)Cc2ccccc2)[C@H](C)CN([C@@H](C)CO)C(=O)c2cc(NC(=O)Nc3ccc4c(c3)OCO4)ccc2O1,-5.63%
5,Cc1noc(C)c1NC(=O)N(C)C[C@H]1OCCCC[C@H](C)Oc2ccc(NC(=O)Cc3ccccc3)cc2C(=O)N([C@H](C)CO)C[C@@H]1C,0.037%
6,CO[C@H](C(=O)N(C)C[C@@H]1OCc2ccccc2-c2c(n(C)c3ccccc23)C(=O)N([C@@H](C)CO)C[C@H]1C)c1ccccc1,-1.42%
7,CCC(=O)N(C)C[C@H]1Oc2cc(-c3ccc(C)cc3)ccc2S(=O)(=O)N([C@@H](C)CO)C[C@H]1C,-11.2%
8,Cc1noc(C)c1S(=O)(=O)Nc1ccc2c(c1)CC(=O)N([C@H](C)CO)C[C@@H](C)[C@@H](CN(C)C)O2,4.76%
9,Cn1cnc(S(=O)(=O)N2CC[C@@H]3[C@H]2c2cc(C#Cc4cccc(F)c4)ccc2N[C@@H]3CO)c1,-5.83%
10,COc1ccc(NC(=O)/C(Cl)=C(/Cl)S(=O)Cc2ccc(C)cc2)cn1 (configuration not stated),69.3% (active)
11,CC[C@H]1CN2CCc3cc(OC)c(OC)cc3[C@@H]2C[C@@H]1C[C@H]1NCCc2cc(OC)c(OC)cc21,83.7% (active)
12,C[C@@H]1CCCCO[C@@H](CN(C)C(=O)C2CCCCC2)[C@H](C)CN([C@H](C)CO)C(=O)c2cc(NC(=O)c3ccccc3)ccc2O1,-4.75%
13,C[C@@H]1CN([C@@H](C)CO)C(=O)c2cccc(NC(=O)c3ccc(-c4nccs4)cc3)c2O[C@H]1CN(C)C(=O)Nc1ccccc1,-1.84%
14,C/C(=C\c1ccccc1)C1NC(=O)c2c(sc3c2CCCC3)N1 (configuration not stated),6.29%
15,COc1ccc(S(=O)(=O)N(C)C[C@@H]2Oc3ccc(NC(=O)Cc4cn(C)c5ccccc45)cc3C(=O)N([C@H](C)CO)C[C@H]2C)cc1,-8.14%
16,CO[C@@H]1CN(C)C(=O)c2cc(NC(=O)Nc3cccc(Cl)c3)ccc2OC[C@@H](C)N(C)C[C@@H]1C,7.96%
17,O=C(C[C@@H]1C[C@@H]2c3cc(NC(=O)c4ccc5c(c4)OCO5)ccc3O[C@@H]2[C@H](CO)O1)NCCc1ccccc1,-4.93%
18,O=C(c1cccnc1)N1C[C@H]2[C@@H](c3ccccc31)[C@H](CO)N2C(=O)C1CC1,8.96%
19,C[C@@H]1CCCCO[C@H](CN(C)C(=O)c2ccccc2)[C@@H](C)CN([C@H](C)CO)C(=O)c2cc(NC(=O)c3ccccc3)ccc2O1,5.89%
20,O=C(c1ccncc1)N1CC2(C1)[C@@H](c1ccccc1)[C@H](CO)N2C(=O)c1ccncc1,6.1%
21,C[C@@H]1CN([C@H](C)CO)C(=O)c2cc(NC(=O)Nc3ccc(F)cc3)ccc2O[C@@H](C)CCCCO[C@@H]1CN(C)S(=O)(=O)c1cn(C)cn1,-2.5%
22,O=C(C[C@@H]1CC[C@H](NC(=O)CN2CCOCC2)[C@@H](CO)O1)NCCc1ccccc1,-5.55%
23,CCCNC(=O)C[C@H]1CC[C@@H]2[C@H](COC[C@H](O)CN2CC2CCCCC2)O1,-2.1%

row,SMILES,inhibition
1,C[C@@H]1CN([C@@H](C)CO)C(=O)c2cc(NC(=O)c3ccncc3)ccc2O[C@@H]1CN(C)S(C)(=O)=O,6.79%
2,COCC(=O)Nc1ccc2c(c1)OC[C@@H](C)N(Cc1cocn1)C[C@@H](C)[C@@H](OC)CN(C)C2=O,11.7%
3,O=C(O)C[C@H]1C[C@@H]2c3cc(NC(=O)Nc4ccc(C(F)(F)F)cc4)ccc3O[C@@H]2[C@@H](CO)O1,-2.34%
4,CO[C@H]1CN(C)C(=O)c2cc(NC(=O)C3CC3)ccc2OC[C@H](C)N(C(=O)CN(C)C)C[C@H]1C,-4.9%
5,C[C@@H]1CN([C@H](C)CO)C(=O)c2cc(NS(=O)(=O)c3cn(C)cn3)ccc2O[C@@H](C)CCCCO[C@@H]1CN(C)C(=O)CCC(F)(F)F,-2.59%
6,COc1ccc2c3c(n(C)c2c1)[C@@H](CO)N(C(=O)CN1CCOCC1)CC31CCN(C(=O)C2CC2)CC1,5.01%
7,N#Cc1ccc(-c2ccc([C@@H]3[C@H]4CNC[C@@H]3N4Cc3ccc4c(c3)OCO4)cc2)cc1,48.1% (active)
8,O=C(CC1CC1)N1CC[C@@H]2[C@@H](CO)Nc3ccc(-c4ccccc4)cc3[C@@H]21,-14.4%
9,C[C@H]1CN([C@@H](C)CO)C(=O)c2cc(NC(=O)Nc3ccccc3)ccc2O[C@H]1CN(C)S(C)(=O)=O,-6.24%
10,Cc1[nH]c(=O)c(C(=O)/C=C/c2ccccc2)c2c1CCCC2,53.2% (active)
11,Cc1noc(C)c1NC(=O)Nc1ccc2c(c1)C(=O)N([C@H](C)CO)C[C@@H](C)[C@@H](CN(C)S(=O)(=O)c1ccc(Cl)cc1)OCCCC[C@H](C)O2,0.953%
12,CO[C@H]1CN(C)C(=O)c2cc(NS(=O)(=O)c3ccccc3)ccc2OC[C@H](C)N(C(=O)NC(C)C)C[C@@H]1C,8.54%
13,CN1CCN(C(=O)C[C@H]2CC[C@H]3[C@@H](COC[C@H](O)CN3CC3CCOCC3)O2)CC1,0.0455%
14,CO[C@@H]1CN(C)C(=O)c2ccc(NC(=O)c3ccccc3F)cc2OC[C@@H](C)N(CC2CCOCC2)C[C@H]1C,-3.01%
15,COc1ccc2c3c([nH]c2c1)[C@H](CO)N(Cc1ccccc1OC)CC31CCN(S(=O)(=O)c2ccccc2)CC1,8.15%
16,CCCN1C[C@@H](C)[C@@H](OC)CN(C)C(=O)c2cc(NC(=O)c3ccccc3)ccc2OC[C@H]1C,-3.59%
17,CCNC(=O)C[C@@H]1CC[C@@H]2[C@@H](COc3ccc(NC(=O)Nc4ccccc4F)cc3C(=O)N2C)O1,2.36%
18,O=C(Nc1ccc2ccccc2c1[N+](=O)[O-])c1ccccc1,14%
19,C[C@@H]1CCCCO[C@@H](CN(C)C(=O)c2ccccc2)[C@H](C)CN([C@@H](C)CO)C(=O)c2cc(NS(C)(=O)=O)ccc2O1,-1.5%
20,O=C(Nc1ccc(C(F)(F)F)cc1)N[C@@H]1CC[C@H](CCNC(=O)c2ccccc2F)O[C@H]1CO,10.8%
21,COc1ccc(NS(=O)(=O)c2ccc(F)cc2F)cn1,0.335%
22,Cc1noc(C)c1NC(=O)N(C)C[C@@H]1Oc2ccc(NC(=O)Nc3ccc4c(c3)OCO4)cc2CC(=O)N([C@H](C)CO)C[C@H]1C,-8.32%
23,NC(=NC(=O)c1ccccc1)N1CCOCC1,84.1% (active)

row,SMILES,inhibition
1,O=C(C1CCCC1)N1CC(=O)N2[C@H](CO)[C@H](c3ccc(Br)cc3)[C@@H]2C1,-9%
2,COc1ccc(NC(=O)CN2C(=O)NC(C)(c3ccccc3)C2=O)cn1 (configuration not stated),0.857%
3,CN1/C(=C\C=C2\N=C(c3ccc(F)cc3)OC2=O)C(C)(C)c2ccccc21,-0.203%
4,C/C(Cc1ccccc1)=N\NC(=O)CNC(=O)c1ccccc1Cl,5.72%
5,CN(C)CC(=O)Nc1ccc2c(c1)[C@H]1C[C@H](CC(=O)NCc3ccc4c(c3)OCO4)O[C@@H](CO)[C@H]1O2,-4.35%
6,O=C(N/N=C\c1cc2c(cc1Cl)OCO2)c1ccc(Br)s1,-10.7%
7,C[C@@H](NC(=O)C[C@@H]1CC[C@@H]2[C@H](COC[C@@H](O)CN2C(=O)Nc2cccc(F)c2)O1)c1ccccc1,0.238%
8,O=C(C[C@@H]1CC[C@@H](NS(=O)(=O)c2ccccc2)[C@H](CO)O1)NCc1ccc(Cl)c(Cl)c1,-0.169%
9,Cc1cc2c(c(=O)n1C)C(C(C)C)C(C#N)=C(N)O2 (configuration not stated),8.23%
10,Cc1noc(C)c1NC(=O)Nc1ccc2c(c1)CC(=O)N([C@@H](C)CO)C[C@@H](C)[C@H](CN(C)C(=O)NC1CCCCC1)O2,0.249%
11,Cc1[nH]c2ccc(C(=O)N3CCN(C)CC3)cc2c1C,1.27%
12,Cc1ccc(S(=O)(=O)NC[C@H]2CC[C@@H]3[C@@H](CN3Cc3ccccc3C(=O)O)O2)cc1,-6.11%
13,O=C(O)c1ccc2c(=O)n3c(nc2c1)/C(=C/c1ccc(Cl)c([N+](=O)[O-])c1)CC3,12.5%
14,CN1c2ccc(-c3cccc(F)c3)cc2[C@H]2[C@H](CCN2C(=O)c2cccc(F)c2)[C@H]1CO,-7.12%
15,CC1(C(=O)O)CCCN(C(=O)/C=C/c2ccccc2)C1 (configuration not stated),7.82%
16,C/C=C/c1ccccc1[C@@H]1[C@@H](C#N)N(C(=O)Cc2ccccn2)[C@H]1CO,-0.046%
17,COc1cc(NC(=O)c2[nH]cnc2C(N)=O)cc(C(=O)Nc2cccc(C(F)(F)F)c2)c1,62.8% (active)
18,N#C[C@H]1[C@H](c2ccc(-c3cccc(F)c3)cc2)[C@@H](CO)N1C(=O)NC1CCCC1,4.29%
19,O=C(C1CCCC1)N1CC(=O)N2[C@@H](CO)[C@H](c3ccc(C#CC4CCCC4)cc3)[C@@H]2C1,-10.1%
20,Cc1oc2c(c1C(=O)N1CCOCC1)C(=O)c1ccccc1C2=O,42.9% (active)
21,CCN1[C@@H]2Cn3c(ccc(-c4cccnc4)c3=O)[C@H]1[C@@H](C(=O)NC1CCCCC1)[C@@H]2CO,1.27%
